# According to the supplement of paper PMC10338343:
# ± gives the standard deviation.
# Assays:
# [1] = tested on: MILI (PIWIL2) piRISC loaded with piRNA #1 (26 nt); assay: pre-steady-state target cleavage rate (min^-1); guide: piRNA #1 5'p-UGAGGUAGUAGGUUGUAUAGUAUCCA; higher = faster piRNA-guided slicing of the target; details: auxiliary factor: 500 nM mouse GTSF1
# In short: (§1)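 The pre-steady-state cleavage rate was obtained by Cleave-'n-Seq with a burst-and-steady-state fit. A transcribed, DNA-blocked target RNA library (0.1 nM) was mixed with 1 nM active affinity-purified piRISC carrying one synthetic guide, with or without 500 nM GTSF1 partner protein, in HEPES–potassium acetate buffer at 33 °C for 0–8 or 0–960 min. Uncleaved targets were sequenced and normalised to depth and to weakly complementary targets, with three trials pooled and k3 capped at 0.0001 min^-1.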
# [2] = tested on: EfPiwi piRISC loaded with piRNA #1 (26 nt); assay: pre-steady-state target cleavage rate (min^-1); auxiliary factor: 500 nM Ephydatia muelleri Gtsf1; guide: piRNA #1 5'p-UGAGGUAGUAGGUUGUAUAGUAUCCA; MIWI and MILI are mouse PIWI proteins and EfPiwi is from a freshwater sponge; tags in brackets are library labels; higher = faster piRNA-guided slicing of the target
# In short: as §1
Sequence,pre-steady-state target cleavage rate [1],pre-steady-state target cleavage rate [2]
GGAGACGAAACUAUACAACCUACUACCUCA,0.172 ± 0.022,0.0619 ± 0.022
GGAGACGUUACUAUACAACCUACAACCUCA,0.114 ± 0.015,0.00216 ± 0.0017
GGAGACGAUUCUAUACAACCUUCUACCUCA,0.0216 ± 0.0072,0.00518 ± 0.0027
GGAGACCAUACUAUGACAACCUACUACCUCA,0.165 ± 0.017,0.00762 ± 0.0033
GGAGAGCAUACUAUACAACCUACAACCUCA,0.133 ± 0.015,0.0026 ± 0.0017
GGAGUGGAUACUAUACUACCUACUUCCUCA,0.0121 ± 0.0027,0.00222 ± 0.0021
GGAGUGGAUACAAUACAACGUACUACCUCA,0.0223 ± 0.0023,0.00385 ± 0.0018
GGAGACCAUACAUUACAACCUACUACCUCA,0.0869 ± 0.014,0.0108 ± 0.0045
GGAGACCUAUGUAUACAACCUACUACCUCA [g2:g19:cont:t1A],0.0765 ± 0.012,0.00649 ± 0.0034
GGAGACCUAUCUAUACAAGCUACUACGUCA,0.112 ± 0.012,0.00274 ± 0.0026
GGAGACGAUAAUAUACAACCUACUACCUCA,0.172 ± 0.011,0.072 ± 0.025
GGAGACCUUACUAUACAACCUACGACCUCA,0.113 ± 0.012,0.00282 ± 0.0024
